Assay results as given in PubChem BioAssay (EPA / NIEHS).
Several values for one entry are separate records, joined by “and”; a condition that tells them apart may be missing. Equal entries are not always repeated. More than one record can exist for a structure, and the calls need not agree. Activity calls are given as the source filed them. How the source made its calls: active means hit-call score of the fitted dose curve at least 0.9, where 1 is the maximum; inactive means score below 0.9.

Assays:
[1] = ATG_CRE_CIS: Attagene CIS-FACTORIAL HepG2 Assay for human cAMP Responsive Element (CRE) binding protein 3 (AID 2282926); settings: HepG2 CRE cis-reporter, Attagene multiplexed mRNA; actives raise or lower the signal
Outline: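 We dosed HepG2 cells bearing multiple cis-promoter reporter units for 24 h and measured reporter mRNA by RT-PCR with capillary electrophoresis detection. Bidirectional concentration-response fitting used DMSO as negative control.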

[2] = ATG_CMV_CIS: Attagene CIS-FACTORIAL HepG2 Assay for human CMV (Internal Marker) (AID 2282928); settings: HepG2 CMV promoter reporter, transcription factor profiling; actives raise or lower the signal;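 further: endpoint acts as a background internal control marker rather than a target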
Outline: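 After transient transfection of HepG2 with reporter transcription units driven by cis-regulatory promoters, cells receive test chemical for 24 h. Labeled reporter amplicons, digested with HpaI, are sized and quantified by capillary electrophoresis against DMSO.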

[3] = ATG_DR4_LXR_CIS: Attagene CIS-FACTORIAL HepG2 Assay for human Liver X Receptor (LXR), DR4 submotif (AID 2282929); settings: HepG2 Attagene DR4 cis-reporter, mRNA transcription; actives raise or lower the signal
Outline: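 Cells were transfected with multiple reporter transcription units, exposed to chemicals for 24 hours, then lysed for RNA. Reporter mRNA induction was measured by RT-PCR with capillary electrophoresis detection and fitted in both directions relative to DMSO.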

[4] = biological target: Aryl hydrocarbon receptor (Homo sapiens) (UniProt P35869); assay: ATG_Ahr_CIS: Attagene CIS-FACTORIAL HepG2 Assay for human Aryl Hydrocarbon Receptor (Ahr) (AID 2282930); settings: HepG2 AhR cis-factorial reporter transcription; actives raise or lower the signal
Outline: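 HepG2 cells transiently transfected with cis-element-driven multiplexed reporter units; endogenous AhR activity read as reporter mRNA 24 h after dosing, via RT-PCR, 6-FAM labelling, HpaI digestion and capillary electrophoresis. Bidirectional fit relative to DMSO.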

[5] = ATG_AP_1_CIS: Attagene CIS-FACTORIAL HepG2 Assay for human Activator Protein 1 (AP-1) (AID 2282931); settings: HepG2 Attagene cis-factorial AP-1 reporter mRNA; actives raise or lower the signal
Outline: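 Endogenous transcription-factor activity in human HepG2 liver cells is read through a cis-promoter reporter transcript, sampled 24 h after dosing. Detection uses RT-PCR with capillary electrophoresis; values come from bidirectional fitting relative to DMSO.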

[6] = ATG_AP_2_CIS: Attagene CIS-FACTORIAL HepG2 Assay for human Activator Protein 2 (AP-2) (AID 2282932); settings: HepG2 AP-2 cis-reporter, Attagene transcription factor profiling; actives raise or lower the signal
Outline: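 Multiplexed mRNA reporter assay in HepG2: cis-regulated units report endogenous factor activity after 24 h treatment. Fluorescence from capillary electrophoresis of RT-PCR products gives the signal, with DMSO as baseline.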

[7] = ATG_BRE_CIS: Attagene CIS-FACTORIAL HepG2 Assay for human Bone Morphogenetic Protein (BMP) Response Element (BRE) (AID 2282933); settings: HepG2 BMP response element reporter, Attagene transcription factor profiling; actives raise or lower the signal
Outline: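 Transient MRTU transfection of human HepG2 liver cells; 24 h compound treatment; total RNA isolated, reverse-transcribed, PCR-amplified, 6-FAM labelled, HpaI-cut, capillary electrophoresis. DMSO = negative control/baseline, bidirectional fit.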

[8] = biological target: Retinoic acid receptor alpha (Homo sapiens) (UniProt P10276); assay: ATG_DR5_RAR_CIS: Attagene CIS-FACTORIAL HepG2 Assay for human Retinoic Acid Receptor Alpha (RARE), DR5 submotif (AID 2282934); settings: HepG2 Attagene cis-factorial RARE DR5 reporter, mRNA; actives raise or lower the signal;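 on AC50: reporter responds to endogenous RAR alpha beta and gamma in HepG2 not RARA alone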
Outline: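 HepG2 cells transiently transfected with multiplexed reporter units; DR5 cis-element drives reporter through endogenous transcription factors. After 24 h dosing, reporter mRNA quantified by RT-PCR, fluorescent labeling, HpaI digestion and capillary electrophoresis; bidirectional fitting versus DMSO.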

[9] = biological target: Transcription factor E2F1 (Homo sapiens) (UniProt Q01094); assay: ATG_E2F_CIS: Attagene CIS-FACTORIAL HepG2 Assay for human E2F Transcription Factor 1 (AID 2282935); settings: HepG2 Attagene cis-reporter, E2F reporter RNA transcripts; actives raise or lower the signal
Outline: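 Measures reporter transcript levels via RT-PCR with capillary electrophoresis detection in HepG2 cells harboring cis-regulated reporter units; 24 h post-dose; bidirectional curve fitting with DMSO as baseline.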

[10] = ATG_E_Box_CIS: Attagene CIS-FACTORIAL HepG2 Assay for human Enhancer Box (E-box) (AID 2282936); settings: HepG2 E-box cis-reporter transcription, actives raise or lower the signal
Outline: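 First, HepG2 cells receive multiple cis-regulated reporter constructs by transient transfection. Next, chemicals are applied for 24 h. Finally, reporter mRNA is quantified via RT-PCR and capillary electrophoresis, with DMSO as baseline.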

[11] = ATG_M_61_CIS: Attagene CIS-FACTORIAL HepG2 Assay for M61 Transcription Factor (Internal Marker) (AID 2282937); settings: HepG2 Attagene CIS-FACTORIAL M61 internal marker reporter; actives raise or lower the signal
Outline: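 Cells were transfected with reporter units under cis-regulatory promoters, treated with chemicals for 24 h, then lysed for RNA. Reporter transcripts were quantified by RT-PCR and capillary electrophoresis, and activity was fitted bidirectionally against DMSO.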

[12] = ATG_M_19_CIS: Attagene CIS-FACTORIAL HepG2 Assay for M19 Transcription Factor (Internal Marker) (AID 2282939); settings: HepG2 Attagene CIS-FACTORIAL M19 internal marker reporter; actives raise or lower the signal
Outline: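 Transfect HepG2 with MRTU reporter library → dose chemical, 24 h → isolate total RNA, reverse-transcribe with oligo(dT) → PCR, 6-FAM label, HpaI cut (2 h, 37 C) → capillary electrophoresis. Bidirectional fit vs DMSO.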

[13] = ATG_ERE_CIS: Attagene CIS-FACTORIAL HepG2 Assay for Estrogen Response Element (ERE) (AID 2282940); settings: HepG2 ERE cis-reporter, Attagene RNA transcript; actives raise or lower the signal
Outline: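 Transient MRTU transfection of human HepG2; cis-element promoters; 24 h dosing; total RNA → RT (oligo dT) → PCR → 6-FAM primer extension → HpaI digest → CE fluorescence. Bidirectional fit, DMSO baseline.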

[14] = ATG_Ets_CIS: Attagene CIS-FACTORIAL HepG2 Assay for human Erythroblast Transformation Specific (ETS) (AID 2282941); settings: HepG2 ETS cis-reporter transcription, actives raise or lower the signal
Outline: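 Human HepG2 hepatoma cells were transiently transfected with promoter-driven reporter constructs and treated for 24 hours. Reporter transcripts were quantified by RT-PCR with fluorescent primer extension; bidirectional curve fitting used DMSO as reference.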

[15] = biological target: Hepatocyte nuclear factor 3-beta (Homo sapiens) (UniProt Q9Y261); assay: ATG_FoxA2_CIS: Attagene CIS-FACTORIAL HepG2 Assay for human Forkhead box A2 (FOXA2) (AID 2282942); settings: HepG2 cis-reporter transcription factor activity, 24 h; actives raise or lower the signal
Outline: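 Endogenous transcription factor activity was read in HepG2 cells carrying transiently transfected cis-promoter reporter units. After 24 h dosing, reporter mRNA was quantified by RT-PCR and capillary electrophoresis, and values fitted bidirectionally versus DMSO.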

[16] = ATG_FoxO_CIS: Attagene CIS-FACTORIAL HepG2 Assay for human Forkhead box O (FoxO) (AID 2282943); settings: HepG2 Attagene cis-reporter, FoxO element, mRNA; actives raise or lower the signal
Outline: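 HepG2 cells transiently transfected with cis-element-driven reporter units report endogenous FoxO activity. After 24 h chemical exposure, reporter mRNA quantified by RT-PCR, fluorescent labeling, HpaI digestion and capillary electrophoresis; bidirectional fit versus DMSO.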

[17] = ATG_GATA_CIS: Attagene CIS-FACTORIAL HepG2 Assay for human GATA Binding Protein (AID 2282944); settings: HepG2 GATA cis-element reporter, Attagene multiplex mRNA; actives raise or lower the signal
Outline: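 Transient MRTU transfection, HepG2, 24 h compound exposure. Total RNA → oligo(dT) RT → PCR → 6-FAM primer extension → HpaI cut → CE. Bidirectional fit vs DMSO.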

[18] = APR_HepG2_NuclearSize_72hr: Apredica 72-hour HepG2 Assay for Nuclear Size (AID 2282925); settings: high-content imaging, actives raise or lower the signal
Outline: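 HepG2 cells dosed 72 h at 0.39–200 uM (10 concentrations, duplicate) in 0.5% v/v DMSO final. Fixed, Hoechst 33342-stained nuclei imaged; nuclear diameter measured by automated image analysis. Bidirectional fit versus DMSO.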

[19] = ATG_EGR_CIS: Attagene CIS-FACTORIAL HepG2 Assay for human Early Growth Response 1 (EGR1) (AID 2282938); settings: HepG2 Attagene CIS-FACTORIAL EGR reporter mRNA; actives raise or lower the signal
Outline: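 Endogenous TF activity in HepG2 liver cells was gauged through cis-promoter reporter constructs transiently transfected. After 24 h dosing, reporter mRNA was quantified by RT-PCR and capillary electrophoresis, and curves fitted in both directions versus DMSO.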

[20] = biological target: CCAAT/enhancer-binding protein beta (Homo sapiens) (UniProt P17676); assay: ATG_C_EBP_CIS: Attagene CIS-FACTORIAL HepG2 Assay for human CCAAT/Enhancer Binding Protein (C/EBP) beta (AID 2282927); settings: HepG2 Attagene cis-factorial transcription factor reporter; actives raise or lower the signal
Outline: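 HepG2 transiently transfected with multiplexed reporter units under cis-regulatory promoters reporting endogenous C/EBPb activity. After 24 h exposure, reporter mRNA assayed by RT-PCR, fluorescent labelling, HpaI digestion and capillary electrophoresis; bidirectional fitting versus DMSO.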

Measured: AC50

Sequence of CCAAT/enhancer-binding protein beta (Homo sapiens) (P17676 whole entry, looked up): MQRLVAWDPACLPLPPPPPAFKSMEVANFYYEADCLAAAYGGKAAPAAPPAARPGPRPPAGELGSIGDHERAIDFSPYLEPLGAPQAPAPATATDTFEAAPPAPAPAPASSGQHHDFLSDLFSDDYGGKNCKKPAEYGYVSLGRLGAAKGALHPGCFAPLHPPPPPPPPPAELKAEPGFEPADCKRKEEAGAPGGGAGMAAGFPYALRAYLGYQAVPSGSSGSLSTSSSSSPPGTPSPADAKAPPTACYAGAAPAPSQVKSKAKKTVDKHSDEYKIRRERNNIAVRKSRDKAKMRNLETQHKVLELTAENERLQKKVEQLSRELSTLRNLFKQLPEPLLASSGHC
Sequence of Aryl hydrocarbon receptor (Homo sapiens) (P35869 whole entry, looked up): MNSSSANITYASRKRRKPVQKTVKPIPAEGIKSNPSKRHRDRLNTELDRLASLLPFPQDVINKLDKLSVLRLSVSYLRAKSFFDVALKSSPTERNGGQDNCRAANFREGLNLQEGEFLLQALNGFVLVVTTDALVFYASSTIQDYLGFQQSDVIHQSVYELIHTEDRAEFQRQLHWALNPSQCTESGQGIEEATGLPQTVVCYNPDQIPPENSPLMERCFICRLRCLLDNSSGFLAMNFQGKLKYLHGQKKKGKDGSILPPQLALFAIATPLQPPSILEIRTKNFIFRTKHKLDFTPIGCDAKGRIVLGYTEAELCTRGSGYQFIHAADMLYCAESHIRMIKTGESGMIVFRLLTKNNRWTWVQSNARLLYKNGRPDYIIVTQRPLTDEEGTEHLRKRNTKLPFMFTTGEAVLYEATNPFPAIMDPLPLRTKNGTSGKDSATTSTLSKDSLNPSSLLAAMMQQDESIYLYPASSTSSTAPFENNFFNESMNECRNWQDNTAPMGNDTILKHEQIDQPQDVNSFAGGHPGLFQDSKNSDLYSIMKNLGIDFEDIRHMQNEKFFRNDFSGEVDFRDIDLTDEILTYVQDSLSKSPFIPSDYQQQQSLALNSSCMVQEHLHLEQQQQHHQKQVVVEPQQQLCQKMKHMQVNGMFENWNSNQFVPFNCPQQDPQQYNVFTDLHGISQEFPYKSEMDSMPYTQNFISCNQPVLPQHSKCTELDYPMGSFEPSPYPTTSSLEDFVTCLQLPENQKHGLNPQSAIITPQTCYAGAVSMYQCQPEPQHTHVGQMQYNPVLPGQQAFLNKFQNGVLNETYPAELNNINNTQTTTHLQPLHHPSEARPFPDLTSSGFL
Sequence of Hepatocyte nuclear factor 3-beta (Homo sapiens) (Q9Y261 whole entry, looked up): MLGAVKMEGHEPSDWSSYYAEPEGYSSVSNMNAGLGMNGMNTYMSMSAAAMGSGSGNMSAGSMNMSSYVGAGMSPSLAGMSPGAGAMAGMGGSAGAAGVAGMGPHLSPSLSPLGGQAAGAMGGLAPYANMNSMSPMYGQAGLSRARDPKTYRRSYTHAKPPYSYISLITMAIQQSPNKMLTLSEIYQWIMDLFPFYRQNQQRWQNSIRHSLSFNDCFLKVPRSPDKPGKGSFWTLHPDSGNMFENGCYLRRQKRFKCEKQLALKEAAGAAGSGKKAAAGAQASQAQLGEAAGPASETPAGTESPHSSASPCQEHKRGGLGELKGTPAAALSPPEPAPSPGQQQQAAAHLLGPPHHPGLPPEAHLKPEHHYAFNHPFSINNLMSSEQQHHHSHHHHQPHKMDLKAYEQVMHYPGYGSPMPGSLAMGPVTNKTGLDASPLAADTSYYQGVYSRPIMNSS
Sequence of Transcription factor E2F1 (Homo sapiens) (Q01094 whole entry, looked up): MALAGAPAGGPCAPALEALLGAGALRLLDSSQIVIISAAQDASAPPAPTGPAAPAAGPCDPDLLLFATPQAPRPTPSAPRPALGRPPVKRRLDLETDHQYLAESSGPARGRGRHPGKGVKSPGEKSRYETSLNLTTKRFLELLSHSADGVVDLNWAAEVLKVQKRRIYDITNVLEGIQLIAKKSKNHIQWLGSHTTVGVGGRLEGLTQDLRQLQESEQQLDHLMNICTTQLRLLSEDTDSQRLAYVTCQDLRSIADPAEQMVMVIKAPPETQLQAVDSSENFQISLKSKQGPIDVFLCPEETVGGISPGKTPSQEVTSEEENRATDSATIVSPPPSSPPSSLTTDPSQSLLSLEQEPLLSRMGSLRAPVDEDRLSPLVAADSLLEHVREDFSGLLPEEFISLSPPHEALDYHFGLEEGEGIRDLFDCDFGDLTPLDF
Sequence of Retinoic acid receptor alpha (Homo sapiens) (P10276 whole entry, looked up): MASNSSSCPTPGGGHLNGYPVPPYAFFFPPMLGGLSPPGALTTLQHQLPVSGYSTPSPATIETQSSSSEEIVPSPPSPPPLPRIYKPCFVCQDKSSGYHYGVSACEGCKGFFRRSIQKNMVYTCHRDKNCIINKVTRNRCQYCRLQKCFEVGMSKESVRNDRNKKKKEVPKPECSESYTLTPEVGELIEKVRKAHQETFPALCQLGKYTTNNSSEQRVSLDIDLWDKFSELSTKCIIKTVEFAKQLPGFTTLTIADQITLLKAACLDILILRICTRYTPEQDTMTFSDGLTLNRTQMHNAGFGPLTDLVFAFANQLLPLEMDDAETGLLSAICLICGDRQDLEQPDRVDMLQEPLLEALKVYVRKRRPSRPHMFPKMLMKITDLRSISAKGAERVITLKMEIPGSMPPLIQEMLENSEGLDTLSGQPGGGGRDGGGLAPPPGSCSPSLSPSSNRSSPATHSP

O=C(O)CO
not listed: [18] | [19] | [20]
inactive: all other assays above

NCC(F)(F)C(F)(F)C(F)(F)C(F)(F)F
not listed: [18] | [19] | [20]
inactive: all other assays above

O=C(O)[C@H](O)[C@@H](O)C(=O)O
not listed: [8] | [19] | [20]
inactive: all other assays above

OC(O)(C(F)C(O)(O)C(F)(F)F)C(F)(F)F
active: [2] 9 µM and 6.13 µM | [3] 37.9 µM and 4.59 µM | [6] 71 µM and 18.9 µM | [7] 6.79 µM | [13] 150 µM
inactive: [1] | [4] | [5] | [7] | [8] | [9] | [10] | [11] | [19] | [12] | [13] | [14] | [15] | [16] | [17]

FC(F)(F)C(F)(F)C(F)(F)C(F)(F)C(F)(F)C(F)(F)I
active: [8] 103 µM | [13] 24 µM and 27.1 µM
inactive: [1] | [20] | [2] | [3] | [4] | [5] | [6] | [7] | [8] | [9] | [10] | [11] | [12] | [14] | [15] | [16] | [17]

FC(F)(F)COC(OCC(F)(F)F)OCC(F)(F)F
not listed: [18] | [19]
inactive: all other assays above

C[C@]12C=CC(=O)C=C1CC[C@H]1[C@@H]3C[C@@H](O)[C@](O)(C(=O)CO)[C@@]3(C)C[C@H](O)[C@@]12F
active: [13] 17.8 µM
not listed: [8] | [19] | [20]
inactive: all other assays above
